{"source": "the OligoGym collection", "data": [{"target": "RASGRP2", "assay": "pooled miR-30 sensor sort-seq; sequence = guide strand", "settings": "shRNA", "values": [{"sequence": "TTCAAGTCAAACTCCGCTGGGA", "sensor-assay potency score (higher = more potent)": 0.724}, {"sequence": "TAGCAGAGCCTTCAGCTCCTTG", "sensor-assay potency score (higher = more potent)": -0.951}, {"sequence": "TAGGAAACCATCTCCTCCCTGC", "sensor-assay potency score (higher = more potent)": 0.463}, {"sequence": "TTTGCTGAGGATCATGAGCTGC", "sensor-assay potency score (higher = more potent)": -0.888}]}, {"target": "RASIP1", "assay": "pooled miR-30 sensor sort-seq; sequence = guide strand", "settings": "shRNA", "values": [{"sequence": "TTCCAAGTCATTGCAGAGCTGT", "sensor-assay potency score (higher = more potent)": -0.369}, {"sequence": "TTGACCTCGTTCCATCAGCGAG", "sensor-assay potency score (higher = more potent)": -1.71}, {"sequence": "TTTTCTGAGCGCTCCTTGCCTC", "sensor-assay potency score (higher = more potent)": -0.853}, {"sequence": "TCAACTGATCGAAGTCCCCGGG", "sensor-assay potency score (higher = more potent)": 0.0667}, {"sequence": "TGGAGCAGCAGGAAGTAGGGGC", "sensor-assay potency score (higher = more potent)": 0.0878}, {"sequence": "AAGAAGACTTGACAGAGGCTGC", "sensor-assay potency score (higher = more potent)": 0.0487}, {"sequence": "TTGAATAGAGAGTCTTGGTGAG", "sensor-assay potency score (higher = more potent)": 0.37}, {"sequence": "TTAGGCTGCTCCATGAAGCCTT", "sensor-assay potency score (higher = more potent)": -0.552}, {"sequence": "TAGGTCTCAATCCTGGAGGCAT", "sensor-assay potency score (higher = more potent)": -0.489}, {"sequence": "TTGGTCAGCCTCCTTCTCCATT", "sensor-assay potency score (higher = more potent)": -1.48}, {"sequence": "TTGGAGAAGAAGAACAAGTAGC", "sensor-assay potency score (higher = more potent)": -0.187}, {"sequence": "TGAATAGAGAGTCTTGGTGAGG", "sensor-assay potency score (higher = more potent)": -1.22}]}, {"target": "RASL10B", "assay": "pooled miR-30 sensor sort-seq; sequence = guide strand", "settings": "shRNA", "values": [{"sequence": "ATGTAGGCGTGGACACTCCGGA", "sensor-assay potency score (higher = more potent)": -0.908}, {"sequence": "TCCACGTAGCCGCACTTCCAGG", "sensor-assay potency score (higher = more potent)": -2}, {"sequence": "TAGACCAGGATGTAGGCGTGGA", "sensor-assay potency score (higher = more potent)": -0.176}, {"sequence": "TTAATCAGGATAGTCTGAGATC", "sensor-assay potency score (higher = more potent)": -1.01}, {"sequence": "TTGACGTACTCAAAGCTGTCAA", "sensor-assay potency score (higher = more potent)": 0.000852}, {"sequence": "TCGTTGTACAAGAACTGGCGCA", "sensor-assay potency score (higher = more potent)": -0.634}, {"sequence": "TCGTAGACCAGGATGTAGGCGT", "sensor-assay potency score (higher = more potent)": 0.139}, {"sequence": "AACTCGTTGTACAAGAACTGGC", "sensor-assay potency score (higher = more potent)": 0.0656}, {"sequence": "TTCTAAATCGGTACAAAACTGA", "sensor-assay potency score (higher = more potent)": -0.599}, {"sequence": "TACAAAACTGACAGTGATCAGC", "sensor-assay potency score (higher = more potent)": -0.715}, {"sequence": "TAGCCGCACTTCCAGGTCTTGC", "sensor-assay potency score (higher = more potent)": -1.97}, {"sequence": "TAGGTTGTTGTGTCTCTGGGGG", "sensor-assay potency score (higher = more potent)": 0.276}]}, {"target": "RASSF2", "assay": "pooled miR-30 sensor sort-seq; sequence = guide strand", "settings": "shRNA", "values": [{"sequence": "TTCGTTGTCATCCTGCATCTGC", "sensor-assay potency score (higher = more potent)": 0.418}, {"sequence": "TATCTTGTCCACATGGGACTAG", "sensor-assay potency score (higher = more potent)": 0.13}, {"sequence": "TTCTGTTTCTCACCACTCGTAT", "sensor-assay potency score (higher = more potent)": -0.432}, {"sequence": "TTCCCGATCTTCTTCCTCCTGG", "sensor-assay potency score (higher = more potent)": 0.559}, {"sequence": "TATTTATCTTGTCCACATGGGA", "sensor-assay potency score (higher = more potent)": -0.838}, {"sequence": "TACATGTGAAAGTATCAGGTAG", "sensor-assay potency score (higher = more potent)": -0.041}, {"sequence": "TCTGCTGACTTCTACATCCAGC", "sensor-assay potency score (higher = more potent)": -0.516}, {"sequence": "TTTGTGTCTAAATGTTTCCATG", "sensor-assay potency score (higher = more potent)": -1.27}, {"sequence": "TTCTCCATTAGGAACACTTTGG", "sensor-assay potency score (higher = more potent)": -1.02}, {"sequence": "TAACTAAAATCAAAAGTCCTTG", "sensor-assay potency score (higher = more potent)": -0.812}, {"sequence": "TATGGTTGTAGAAATGGCCGTT", "sensor-assay potency score (higher = more potent)": 1.03}, {"sequence": "TTTAAGTACCGGCATCTCGAAC", "sensor-assay potency score (higher = more potent)": -0.976}]}]}
